Experimental findings from PubChem BioAssay AID777 (Sanford-Burnham Center for Chemical Genomics, 2007) are described below.

Out of some 96,000 compounds screened, about 19,000 (20%) were called active. These entries were drawn from the full list. Unmarked numbers belong to inactive results.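 How the source made its calls: active means blocking of liver enzyme CYP2C9 beyond about 50% at 5 µM (limit read from the data); inactive means the rest.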

The target in the experiment is Cytochrome P450 2C9 (Homo sapiens) (UniProt P11712). Put plainly: blockers of cytochrome P450 2C9 activity – biochemical, luminescence, ADME assay, primary screen (AID 777). To be noted: CYP2C9 Supersomes, luciferin-H conversion, at 5 µM, stronger effect = higher value.
Cytochrome P450 2C9 (Homo sapiens), sequence (P11712 whole entry, looked up): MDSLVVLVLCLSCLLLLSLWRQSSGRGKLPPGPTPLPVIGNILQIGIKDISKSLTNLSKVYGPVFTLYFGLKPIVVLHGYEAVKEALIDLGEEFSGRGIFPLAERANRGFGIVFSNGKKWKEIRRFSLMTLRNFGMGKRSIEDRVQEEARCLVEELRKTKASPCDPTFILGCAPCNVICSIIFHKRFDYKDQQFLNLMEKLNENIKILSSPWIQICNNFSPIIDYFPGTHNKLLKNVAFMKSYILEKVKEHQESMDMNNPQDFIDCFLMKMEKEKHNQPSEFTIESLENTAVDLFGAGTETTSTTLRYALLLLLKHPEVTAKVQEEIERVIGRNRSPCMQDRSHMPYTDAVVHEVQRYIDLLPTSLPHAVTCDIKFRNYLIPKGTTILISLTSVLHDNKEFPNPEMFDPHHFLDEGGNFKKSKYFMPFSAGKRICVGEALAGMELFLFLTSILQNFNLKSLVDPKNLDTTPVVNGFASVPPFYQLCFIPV
In the case of `COc1ccccc1CNC(=O)c1ccc(SC)cc1OC`, the inhibition is -50.7%. To `CC(=O)NC1(c2cccc(F)c2)CCN(CC(=O)NC(C)C)CC1` belongs 4.1%; to `Cc1cc(OCCOc2cccc3cccnc23)c(C)cc1Cl`, -170%; to `CCCCCCSc1nsc(N)n1`, 1.5%. To `COc1ccc2[nH]cc(/C=C(/C#N)S(=O)(=O)c3ccccc3)c2c1` belongs 95.4% (active). To `CC(C)c1ccc(/C=C/C(=O)NNC(=O)c2cccnc2)cc1` belongs 6.3%; to `Cc1oc(CC(C)C)c(CN2CCCC2)c1C(=O)O`, -18.2%; to `Cc1ccccc1NC(=O)Cc1nnc(SCC(=O)N2CCN(c3ccccc3)CC2)n1C`, 13.3%.

As to `CCOC(=O)c1c(NC(C)=O)sc2c(O)c(Br)ccc12`, the inhibition is 55% (active). The result for `CCOC(=O)c1csc(NC(=O)c2ccc(S(=O)(=O)N3CCCC3)cc2)n1` reads -12.7%; that for `CC1CCC(N2CC(=O)N(Cc3ccc4c(c3)OCO4)C(c3ccc(F)cc3)C2=O)CC1` (stereo not drawn), 39.6%; that for `O=c1[nH]c2ccccc2n2c(-c3ccccc3)nnc12`, 62% (active). As to `O=C(CN(Cc1ccccc1)C(=O)c1ccc2c(c1)OCCO2)NCc1ccc2c(c1)OCO2`, the inhibition is 50.2% (active). To `CCc1ccc(-c2cc(C(=O)NCc3ccco3)c3ccccc3n2)s1` belongs 39.4%. To `Cc1ccc(C2(C(F)(F)F)N=C3Sc4cc(C)cc(C)c4N3C(=O)N2)cc1` (stereo not drawn) belongs 65.5% (active); to `CN1CCCc2cc(C#N)c(=O)[nH]c21`, 45.5%.

Take `COc1ccc(C(=O)Cn2nnc(-c3ccc(N4CCOCC4)cc3)n2)cc1OC`: the inhibition was -6%. `COCCCNC(NC(=O)c1ccc(C)cc1)C(Cl)(Cl)Cl` (stereo not drawn): the inhibition was 4.7%. For `CCOC(=O)c1sc2nc(CSCC(=O)OCc3ccc(C(=O)OC)o3)[nH]c(=O)c2c1C`, the inhibition was 54.4% (active). To `CCOC(=O)Nc1ccc(S(=O)(=O)N(C)C(C)C)cc1` belongs 32%. To `O=c1c2ccccc2nc2n1C(CSc1ccc(F)cc1)CN2` (stereo not drawn) belongs 1.1%; to `Cc1ccccc1Nc1nnc(C)c(=O)[nH]1`, 2.7%; to `O=C(NCc1cccs1)C1CCN(S(=O)(=O)c2ccc3c(c2)OCCO3)CC1`, -174%. To `CC(=NCc1ccco1)c1c(C(F)(F)F)[nH]n(-c2nc3ccccc3s2)c1=O` belongs 64.2% (active); to `Cc1cc(C)nc(SC(C)C(=O)N/N=C/c2cccs2)n1` (stereo not drawn), 41.1%; to `N#Cc1c(N)nc2c3c(sc(=N)c2c1N)NC(=O)CC3c1ccccc1Cl` (stereo not drawn), 8.6%.

Turning to `CC(Sc1nncn1C)C(=O)Nc1ccccc1-c1ccccc1` (stereo not drawn), the inhibition is 15.8%.

Turning to `O=C(O)C1CC=CCC1C(=O)Nc1ccccc1C(=O)N1CCN(c2ccccc2)CC1` (stereo not drawn), the inhibition is 6%. The result for `c1ccc(CCN2CN=C(Nc3nc4ccccc4o3)NC2)cc1` reads 6.5%; that for `CC(C)(C)Cc1nnc(NC(=O)c2cc(-c3ccccc3)nc3ccccc23)s1`, 11.3%. The result for `COc1cccc(-n2c(SCC(=O)NC3CCCCC3)nc3n[nH]c(C)c3c2=N)c1` reads 19.4%. To `C=CCNC(=O)c1cc(-c2ccccc2O)on1` belongs -48.2%; to `O=C(Nc1ccccc1F)c1cc(S(=O)(=O)N2CCCCC2)cs1`, 75.6% (active). In the case of `O=C(Cn1nc(C(F)(F)F)c2c1CCC2)NCc1ccc(F)cc1`, the inhibition is -216%. The result for `Cc1ccc(-n2c(=O)c(C#N)cc3c(=O)n4ccccc4nc32)cc1C` reads -2.8%.

In the case of `COc1ccc(OCCCC(=O)Oc2ccc(OC)cc2)cc1`, the inhibition is 11.2%.

As to `O=C(CSc1nnc(-c2cccs2)n1Cc1ccccc1)N1CCc2ccccc2C1`, the inhibition was 48%. To `CCCCNC(=O)C(=O)c1ccccc1NC(C)=O` belongs 15.4%; to `CC1(C)CC(=O)C=C(NCc2ccncc2)C1`, 7.3%; to `COc1ccc2c(Cl)c(C(=O)NCc3ccco3)sc2c1`, -31.6%. In the case of `COc1ccc(NC(=O)C2CCCN(S(=O)(=O)c3cccc4cccnc34)C2)cc1` (stereo not drawn), the inhibition is -49.2%.

As to `Cc1nc2nc(COc3ccccc3)[nH]n2c(=O)c1C`, the inhibition is 1.1%.

For the compound `Cn1c(=O)c2c(nc(N3CCCCCC3)n2CC(O)COc2ccc(Cl)cc2)n(C)c1=O` (stereo not drawn), the inhibition was 20%. The result for `CCOc1ccccc1NC(=O)c1cc(S(=O)(=O)N2CCC3(CC2)OCCO3)ccc1F` reads 6.8%; that for `c1ccc(-n2nnnc2N2CCOCC2)cc1`, -5.9%; that for `CCC(C)Sc1nc(C)nc2c1c(=O)n(C)c(=O)n2C` (stereo not drawn), 8.4%. As for `CN(C)c1nc(N)nc(CSc2ccccn2)n1`, the inhibition is -8.3%. To `Cc1nn(C(C)CC(=O)O)c(C)c1C` (stereo not drawn) belongs -4.1%; to `O=C(NCc1ccccn1)c1c(O)c2c([nH]c1=O)CCCC2`, 15%. To `CN1CCN(S(=O)(=O)c2ccc(NC(=O)C3CCCO3)cc2)CC1` (stereo not drawn) belongs 60% (active). Consider `CC(C)(C)NC(=O)Cn1cnc([N+](=O)[O-])n1`, for which the inhibition is -14.1%. To `O=C(O)c1ccc(COc2c(F)c(F)cc(F)c2F)o1` belongs -9.4%; to `CC(=O)NNc1cc(=O)c2c(=O)n(C)c(=O)n(C)c2[nH]1`, 6.5%; to `CN1OC(COC(=O)c2ccc(Cl)cc2)CC1c1ccccc1` (stereo not drawn), 37.4%.

For the compound `CCOC(=O)c1ccc(-c2ccc(C(=O)Nc3cccnc3)o2)cc1`, the inhibition is 14.6%. To `CCc1c(O)nc(SCC(=O)Nc2ccccc2)n(C(C)CC)c1=O` (stereo not drawn) belongs 11.7%; to `O=S(=O)(c1ccc(F)cc1)n1ccc(-c2cnc(-c3ccccc3)s2)n1`, 53.9% (active); to `COc1ccccc1NC(=O)C1=C(C)Nc2nnnn2C1c1cccc(Br)c1` (stereo not drawn), 41%.

As to `COc1ccccc1Nc1nc(N)nc(CN(C)C2CCCCC2)n1`, the inhibition was -18.4%.

For the compound `COC(=O)c1ccc(CSc2nc3ccccc3c(=O)n2-c2cccc(OC)c2)o1`, the inhibition is 100% (active). The result for `Cc1ccc(S(=O)(=O)NCc2nc3ccccc3c(=O)n2N)cc1` reads -7.2%; that for `COc1ccc(NC(=O)CSc2nc(N)c(-c3ccccc3)c(=O)[nH]2)cc1`, 3.1%; that for `Oc1ccc(CNc2ccccc2O)cc1`, 22.4%. On to `c1ccc2c(CNn3cnnc3)cccc2c1`, for which the inhibition is -2.3%. As to `CCCCNC(=O)CSc1nnc(-c2ccco2)n1C`, the inhibition is 44.2%.

With `Cc1noc(C)c1COC(=O)Cn1c(C)nc2ccccc21`, the inhibition was 10.7%. To `Cc1ccc2c(c1)c1ncn(CCC3=CCCCC3)c(=O)c1n2C` belongs 87.4% (active); to `COC(=O)c1cnn2c(C(F)(F)F)cc(-c3ccco3)nc12`, -10.8%.

Take `CCCC(C(=O)n1nc(C)cc1C)C(NS(=O)(=O)c1ccc(C)cc1)c1ccccc1` (stereo not drawn): the inhibition was -1.9%. To `Cc1ccc(N2C(=O)C(Cc3ccccc3)NC2=S)cc1` (stereo not drawn) belongs 78.4% (active); to `CN1CCN(c2ccc(NC(=O)COc3ccc(Cl)cc3Cl)cc2)CC1`, -16.8%; to `CC(C)Cn1c(CN(Cc2ccccc2)Cc2ccccc2)nc2c1c(=O)n(C)c(=O)n2C`, 72.2% (active). The result for `CCCNC(=O)c1ccc(Cl)c(Cl)c1` reads -10.8%; that for `N=c1n(Cc2ccc(Cl)cc2)c2ccccc2n1CC(O)c1ccco1` (stereo not drawn), 23.2%. The result for `O=C(OCC(=O)N1CCCC1)c1ccco1` reads 5.6%.

For the compound `Cc1ccc(C(=O)N/C(=C/c2ccco2)C(=O)NCCc2c[nH]c3ccccc23)cc1C`, the inhibition was 52.5% (active). The result for `CCN(CC)Cc1cc(C(C)=O)ccc1O` reads -7.4%; that for `Fc1ccc(Cn2nnnc2C(c2cccs2)N2CCCCCC2)cc1` (stereo not drawn), 83.4% (active); that for `O=C(Nc1ccccc1C(F)(F)F)c1cc(-c2ccc(O)cc2)on1`, -234%. To `CCOC(=O)c1ccc(NC(=O)CS(=O)(=O)c2cn(CC)c3ccccc23)cc1` belongs 20.9%; to `c1ccc2c(NCC3CCCO3)nc(-c3ccncc3)nc2c1` (stereo not drawn), 83% (active). The result for `Cc1ccc(S(=O)(=O)NCCN2CCOCC2)cc1C` reads 21.9%; that for `CC1(C)Cc2c(sc3nc(SCC(=O)NCc4ccccc4)n(-c4ccccc4)c(=O)c23)CS1`, -0.2%; that for `CN1CCN(CCCNC(=O)c2cc3c(=O)oc4ccccc4c3s2)CC1`, -15.9%. In the case of `CCCNS(=O)(=O)c1ccc(CCC(=O)NCc2cccnc2)cc1`, the inhibition is 76.8% (active). With `O=c1onc(-c2cccs2)n1Cc1ccccc1`, the inhibition is 4.9%.

Take `CCOC(=O)N1CCN(c2c(NCCCN3CCCC(C)C3)c(=O)c2=O)CC1` (stereo not drawn): the inhibition is 18.1%. Take `COC(=O)[C@H](C)NC(=O)Nc1ccc(OC(F)(F)F)cc1`: the inhibition was -2.6%. `Cn1c2c(c(=O)n(C)c1=O)CN(Cc1ccco1)CN2`: the inhibition was -11.6%. The result for `CCOC(=O)N1CCN(C(=O)c2n[nH]c(=O)c3ccccc23)CC1` reads -4.2%; that for `Oc1c(C=Nc2cccc3nsnc23)ccc2ccccc12`, -15.3%; that for `COc1ccc(C(=O)c2oc3ccc(Br)cc3c2NC(C)=O)cc1`, 1.7%.

Take `O=C(Nc1ccc(Cl)c(Cl)c1)N1CC=C(c2ccccc2)CC1`: the inhibition is 46.1%. The result for `Cc1cccc(C(=O)Nc2ccc(C(=O)/C=C/c3cccs3)cc2)c1` reads 26.4%; that for `CC(CCO)Nc1nc2c([nH]1)c(=O)n(C)c(=O)n2C` (stereo not drawn), 19.8%. For the compound `O=C(CSc1c2c(nc3ccc(Cl)cc13)CCCC2)NCc1ccco1`, the inhibition was 48.3%. Turning to `O=c1ccn(Cc2ccccc2Cl)cc1`, the inhibition is -5.8%. The result for `N#Cc1c(N)sc2c1CCN(C(=O)OCc1ccccc1)C2` reads 97.9% (active).

As a reminder, the inhibition is the change of the read-out against control, counted positive when it falls.
